# HBB splicing = alters splicing of the hemoglobin beta chain | 0.06% of 65,000 active | HBB splicing reporter cell assay, activation; EGFP reporter with mutant IVS2-654 intron; response scale: normalised to 500 nM splice-correcting PNA | Potency, µM (highest dose often 46.1 µM), for the others: top-dose activation, hits mostly activators; further: potency means the concentration at half of the fitted maximal effect; 0% is about no effect
#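 Compounds were applied for 2 days to HeLa EGFP-654 cells, 500/well in Optimem with 2% FCS. The reporter's EGFP is disrupted by mis-splicing of beta-globin intron IVS2-654. Readout: summed well GFP fluorescence from 488 nm laser scanning; reference was 500 nM antisense […] 654 PNA.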
# Imprint erasure = induces erasure of genomic imprints in mouse ES cells | Potency, µM (highest dose often 60.7 µM), for inactives: top-dose activity change, positive = activation, hits mostly activators | AID 1948 | mouse ES Peg3-LacZ reporter, beta-gal luminescence, 40 h | 0.02% of 110,000 active; further: potency means the concentration at half of the fitted maximal effect
#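 Each well holds 300 Peg3LacZ-Neo (maternal) female ES cells incubated 40 h at 37C, 5% CO2. LacZ is measured by BetaGlo luminescence, with AC50 and maximum efficacy derived from dose-response curves.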
# IkB signaling = IkB pathway inhibition in ABC-DLBCL cells | Potency, µM (titrated, usually from 57.1 µM), for inactives: top-dose IkBa stabilization activation | ABC-DLBCL IkBa-CBG/CBR dual luciferase ratio, 4 h; response scale: scaled: untreated 0%, proteasome inhibitor 100% | 0.04% of 110,000 active; active means well fitted curve in the direction sought with a large enough effect in the signal ratio, not every such curve was filed as active; inconclusive means small, poorly fitted or top-dose-only effect, or a change in a side signal; the % refers to the signal ratio;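 further: potency means the concentration at half of the fitted maximal effect; the direction sought is a rising ratio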
#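 Curves were fitted separately to fusion (green), unfused (red) and ratio luminescence, then classed by r2, magnitude and activity. Cells: OCI-Ly3, 4 h compound plus doxycycline at 37C; 10 uM MG-132 defined full response.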
# CRE Fsk mod = CRE-bla signaling modulation under forskolin stimulation; CHO CRE-bla reporter (cAMP response element driving beta-lactamase), forskolin EC10, beta-lactamase ratio; Potency, µM (titrated, usually from 38.2 µM), for the others: at the top dose activity change, negative = inhibition, usual class: activators; 2.5% of 71,000 active; AID 662; active means well fitted activation curve with a large enough effect in the signal ratio, with a control signal flat, not every such curve was filed as active; inconclusive means small, poorly fitted or top-dose-only effect, or effect the other way, or a change in a side signal; the % refers to the signal ratio; further: potency means the concentration at half of the fitted maximal effect; % of control where 0% means no effect
#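 Using CellSensor CRE-bla CHO cells in Opti-MEM with 0.5% dialyzed FBS, compounds were titrated with EC10 NKH 477 for 3 h at 37 °C. CCF4 ratio (460/530 nm) gave %Activity; AC50 derived.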
# GFP derepression = derepresses silenced GFP locus in mouse C127i cells. Potency, µM (highest dose often 46.1 µM), for inactives: top-dose GFP derepression (activation). mouse C127i GFP locus derepression, cytometry, 30 h. 0.09% of 68,000 active; further: % of control where 0% means no effect
#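 Murine C127i mammary cells carrying a silenced, stably integrated CMV-driven GFP reporter were treated with compound for 30 hours at 37 C. After PBS washes, GFP-positive cells were counted by laser-scanning microplate cytometry.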
# An asterisk follows results filed as active; ? = inconclusive; nt = no result given; ! = not confirmed by another sample; [ ] = remark or other dose. Many of the other results were omitted from the sample, so hits are more common in it than they were. Unless noted, the call rests on the fitted dose curve; in most records, active means well fitted curve in the direction sought with a large enough effect; inconclusive means small, poorly fitted or top-dose-only effect, or another doubt; inactive means no such curve, though single readings can be large; an effect the other way counts as inactive or inconclusive.
SMILES,HBB splicing,Imprint erasure,IkB signaling,CRE Fsk mod,GFP derepression
c1ccc2c(NC3CC3)nc(-c3ccoc3)nc2c1,7%,-12%,1%[11.4 µM],?,-3%[9.22 µM]
CCn1ccc2cc(S(=O)(=O)N3CCC(C(=O)NCCc4ccccc4Cl)CC3)ccc21,nt,-16%[10.9 µM],?,nt,nt
COc1ccccc1N1CCN(C(=O)c2cc(-c3ccc(C)c(F)c3)on2)CC1,nt,-13%[10.9 µM],?,nt,nt
N#CCCn1c(=O)c(-c2ccc(Cl)cc2)nc2cnc(N3CCOCC3)nc21,1%,-4%,-1%[11.4 µM],5µM*,8%[9.22 µM]
CCNc1ncc2nc(C)c(=O)n(CCOC)c2n1,-1%,?,4%[11.4 µM],10µM*,-3%[9.22 µM]
Cc1ccccc1Cn1nc(C)c(NC(=O)c2cc3nc(-c4ccco4)cc(C(F)(F)F)n3n2)c1C,nt,-20%,?,2.5µM*,-3%
Oc1ccc(COCc2ccccc2)c2cccnc12,nt,-27%,?,3%,3.2µM*
Cc1ccc(C)c(NC(=O)Nc2csc3c2CCCC3)c1,nt,6%[10.9 µM],-3%,nt,nt
COC(=O)c1[nH]c2c(c1C)C(=O)CC(c1ccccc1)C2 (centres undefined),0%,-22%,1%,1.6µM*,-2%
COC(=O)c1c(NC(=O)c2ccco2)sc(C)c1C,0%,-1%,2%,10µM*,0%
Cn1c(C(=O)NC2CCCCCC2)cc2c(=O)n(C)c3ccccc3c21,-1%,-11%,-2%,2.5µM*,nt
Cc1ccc(CNC(=O)c2ccc3c(c2)NC(=O)C(CS(=O)(=O)Cc2ccc(F)cc2)N3)cc1 (centres undefined),nt,21%[10.9 µM],?,nt,nt
CCc1c2c(nc3c(C(C)C)cccc13)-c1cccc(=O)n1C2,2%,-14%,nt,?,nt
CCc1cccc(C)c1NC(=O)c1cc(S(=O)(=O)N(Cc2ccc(C(=O)OC)cc2)Cc2ccc(OC)c(OC)c2)ccc1F,nt,-15%[10.9 µM],-3%,nt,nt
CCOCCCn1c(=N)c(C(N)=S)cc2c(=O)n3cccc(C)c3nc21,0%,-19%,-1%,13µM*,0%
COc1cc2c(cc1OC)C(=O)N(C)CC2,nt,-2%,0%[11.4 µM],16µM*,-2%[9.22 µM]
COc1ccc(Oc2ncc3nc(-c4cccs4)c(=O)n(C)c3n2)cc1,2%,nt,-2%[11.4 µM],2.5µM*,4%[9.22 µM]
COc1ccc(CN(Cc2cc3cc4c(cc3[nH]c2=O)OCO4)C(=O)NC2CCCCC2)cc1,0%[57.5 µM],-4%,1%,10µM*,4%
COc1cc2c(C(=O)NCCCN3CCN(c4cccc(Cl)c4)CC3)cn(C)c(=O)c2cc1OC,0%,-16%,2%,4µM*,8%
COc1ccc(-c2cc(C(F)(F)F)nc(NCc3ccco3)n2)cc1OC,3%,-29%,0%,2.5µM*,-2%
CCC(=O)Nc1cc(-c2nn(C)c(=O)c3ccccc23)ccc1OC,0%,-13%,1%,13µM*,-3%
CCc1ccccc1NC(=O)Cn1c(=O)nc(-c2ccccc2)c2ccccc21,nt,-14%[10.9 µM],?,nt,nt
CC(=O)Oc1c2occc2cc2ccc(=O)oc12,-5%,-2%,4%,-5%,0%
CCOc1cc2c(C#N)c(N3CCOCC3)nc(N)c2c(N)n1,1%,-9%,-1%,2.5µM*,-1%
C[C@@]12CCC(=O)C=C1CC[C@H]1[C@@H]2[C@@H](O)C[C@]2(C)[C@@H]1CC[C@@]2(O)C(=O)CO,0%[9.22 µM],nt,?,-11%[7.6 µM],0%[9.22 µM]
SMILES,HBB splicing,Imprint erasure,IkB signaling,CRE Fsk mod,GFP derepression
CC1CCN(S(=O)(=O)c2ccc3c(ccn3CCC(=O)NCc3ccccc3F)c2)CC1,nt,-2%[10.9 µM],?,nt,nt
CCCCCCNc1c(C(=O)OCC)c(=O)[nH]c2ccccc12,0%,-13%,1%,4µM*,0%
Cc1cccc2cc3c(nc12)SC(=NCC1CCCO1)N(Cc1ccco1)C3 (centres undefined),0%[57.5 µM],-22%,?,?,3.2µM*
COc1ccccc1CNc1ccc(-c2nc(C)no2)cc1[N+](=O)[O-],nt,-20%[10.9 µM],?,nt,nt
O=C(NCCc1cn2ccsc2n1)c1cccs1,-1%,-9%,7%,13µM*,nt
O=C(CN1C(=O)CC(c2ccccc2)=Nc2ccccc21)Nc1ccc(Br)cc1,nt,-22%[10.9 µM],?,nt,nt
CCOc1ccc2nc(NC(=O)CSc3nc4c(c(=O)n(C)c(=O)n4C)n3C(C)C)sc2c1,0%[57.5 µM],3%,?,4µM*,1%
Cn1c(=O)c(-c2ccc(Cl)cc2)nc2cnc(Oc3cccc(Cl)c3)nc21,0%,-8%,-3%[11.4 µM],6%,3%[9.22 µM]
COc1ccc(OCc2nnc3n2N=C(c2ccc(OC)cc2)CS3)cc1,-1%,7%,?,4µM*,nt
COc1ccc(OC)c(NC(=O)C2Cc3ccccc3CN2S(=O)(=O)c2ccc(F)cc2)c1 (centres undefined),nt,-8%[10.9 µM],?,nt,nt
Cc1noc(C)c1-c1nc(NCc2cccnc2)c2ccccc2n1,2%,-14%,4%[11.4 µM],13µM*,2%[9.22 µM]
COc1cccc(Cn2c(=O)c(C)nc3cnc(N4CCOCC4)nc32)c1,1%,nt,-1%[11.4 µM],3.2µM*,-3%[9.22 µM]
COc1ccc(C(c2nnnn2C2CCCC2)N2CCC(C)CC2)cc1 (centres undefined),nt,-12%,4%,2%,0%
O=C(c1ccco1)N1CCN(C(=O)C(Cc2ccccc2)NS(=O)(=O)c2cccs2)CC1 (centres undefined),-5%,3.2µM*,3%,7%,2%
COc1ccc(-n2c(=O)c(C)nc3cnc(N4CCNCC4)nc32)cc1,1%,nt,-1%[11.4 µM],13µM*,2%[9.22 µM]
CCOc1ccccc1C(=O)Nc1ccc(S(=O)(=O)N2CCOCC2)cc1,0%,-15%,0%,3.2µM*,-1%
O=c1cnc2cncnc2n1Cc1ccc(F)cc1,7%,-17%,?,3.2µM*,3%[9.22 µM]
Cc1ccc2c(C)c(C(=O)N(Cc3ccc(N(C)C)cc3)Cc3ccco3)oc2c1C,nt,-16%[10.9 µM],?,nt,nt
Nc1c(C(=O)OCC2CCCO2)c2nc3ccccc3nc2n1C1CCCC1 (centres undefined),-6%[0.369 µM],-18%,0%,2.5µM*,3%
O=C(C1COc2ccccc2O1)N1CCN(c2nc3ccc(F)cc3s2)CC1 (centres undefined),nt,14%[10.9 µM],?,nt,nt
COc1ccc2[nH]cc(CCNc3ccnc(-c4ccc(C(=O)N(C)C)cc4)n3)c2c1,0%,-23%,1%[11.4 µM],2.5µM*,6%[9.22 µM]
CCCCC(=O)Nc1ccc(C(=O)OCc2cc(=O)n3ccsc3n2)cc1,nt,-14%[10.9 µM],2%,nt,nt
Cc1cc2cc(CCNC(=O)CC(C)C)c(=O)[nH]c2cc1C,-1%,-37%,-1%,13µM*,nt
Cc1cccc(C(=O)Nc2cccc(C(=O)OCc3cc(=O)n4nc(C5CC5)sc4n3)c2)c1,nt,-73%[10.9 µM],?,nt,nt
CCOC(=O)c1oc2ccccc2c1NC(=O)c1ccccc1OC,-2%,-14%,2%,2µM*,11%
C=CCn1c(SCc2c(C)noc2C)nc2sc3c(c2c1=O)CCCCC3,-1%,-10%,0%,2.5µM*,0%

# Bioassay records as filed in PubChem BioAssay.
